Bioassay records: PubChem, several laboratories
In the library only some 1.4% were active in any assay of this set; here they are far more common.
S1P2 ag = agonists of human S1P2 receptor. AID 729. O95136. S1P2-expressing cell line, agonist reporter read-out. 97,000 tested, 0.46% active. activation, % at 4.5 µM; in the data active = activation above about 16%
S1P2 antag = S1P2 (human) receptor antagonism | O95136 | inhibition, % at 5 µM | 97,000 tested, 0.21% active | cell-based S1P2 antagonist assay, inhibition at 5 uM; in the data active = inhibition above about 45%;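 also: CRE beta-lactamase reporter cells expressing human S1P2 stimulated with S1P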
PTPN22 inh 2 = inhibitors of human LYP (PTPN22) phosphatase; Q9Y2R2; recombinant LYP catalytic domain, DiFMUP fluorescence; inhibition, % at 2 µM; 96,000 tested, 0.21% active; AID 640;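 active = inhibition at 2 µM at or above a set limit, the screen mean plus 3 SD, cut at about 24% in these data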
LYP act = activators of human LYP (PTPN22) phosphatase | activation, % at 2 µM | recombinant LYP, DiFMUP fluorescence; 0 = plate median, 100 = signal doubled | Q9Y2R2 | 96,000 tested, 0.11% active;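 active = activation at 2 µM above a set limit, the mean plus 5 SD, cut at about 37% in these data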
GALR2 ag = GALR2 (human) receptor agonism; GALR2-expressing cells, agonist activation read-out; activation, % (no concentration beside the values); 140,000 tested, 0.48% active; O43603; in the data active = activation above about 5%, passing the limit was not always enough
GALR2 antag = GALR2 (human) receptor antagonism. 140,000 tested, 0.39% active. GALR2-expressing cells, antagonist mode. inhibition, % at 4 µM. O43603; in the data active = inhibition above about 27%;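 also: cells stimulated with galanin 1-16 at roughly its EC80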
Numbers stand for hits; i = inactive; nt = no result shown.

SMILES	S1P2 ag	S1P2 antag	PTPN22 inh 2	LYP act	GALR2 ag	GALR2 antag
O=C1C2C3C=CC(C2C(=O)N1C1CCCCC1)C1C2C(=O)N(C4CCCCC4)C(=O)C2C31 (configuration not stated)	nt	nt	nt	nt	i	i
Cn1nc(CC(=O)NCc2ccc(C(F)(F)F)cc2)c2ccccc2c1=O	i	62.1	i	i	i	i
CCn1nc(NC(=O)c2ccccn2)c2cc3cccc(C)c3nc21	18.6	i	i	i	i	i
Cc1cccc(C)c1NC(=S)N(c1ccccc1)C(C)C	nt	nt	nt	nt	i	i
Cc1ccc(C)c(OCCn2cc(/C=C(\C#N)C(=O)NCc3ccco3)c3ccccc32)c1	nt	nt	nt	nt	i	i
CCOc1ccc(C2C(C(=O)OC)=CN(CCOC)C=C2C(=O)OC)cc1	nt	nt	nt	nt	i	i
COc1ccc(C2SCC(C(=O)NCc3ccc(F)cc3)N2C(C)=O)cc1 (configuration not stated)	21.6	i	i	i	i	i
CS(=O)(=O)NCc1nnc(SCC(=O)NC2CCCCC2)n1-c1ccc(F)cc1	102.8	i	i	i	i	i
Cc1ccc(Cn2c(CN(C)Cc3ccccc3)nc3c2c(=O)n(C)c(=O)n3C)cc1	i	i	i	i	i	i
Cc1ccc(-n2nc3c4c(cccc4c2=O)-c2ccccc2-3)cc1	i	i	32	i	i	i
Cc1ccc(N=C2NC(=O)CS2)c(C)c1	i	i	i	i	i	i
CC(C)(C)c1ccc(S(=O)(=O)Nc2cccnc2)cc1	i	i	i	i	i	i
COc1cc2c(cc1OC)C1=C(C#N)CCC(=NC(=O)c3ccc(Cl)cc3)N1CC2	55	i	i	i	i	i
COc1cc(-c2nc(S(=O)(=O)c3ccc(Cl)cc3)c(N3CCOCC3)o2)cc(OC)c1OC	i	i	i	i	i	i
COc1cc(/C=N/NC(=S)NCCN2CCOCC2)ccc1O	nt	nt	nt	nt	i	i
CCOc1ccc(Cn2c3ccc(OC)cc3c3nc4ccccc4nc32)cc1	nt	nt	nt	nt	i	i
NS(=O)(=O)c1ccc(N2N=C(c3ccccc3)CC2c2ccccc2)cc1 (configuration not stated)	nt	nt	nt	nt	5.4	i
CC(=O)Nc1cccc(NC(=O)CCn2cnc3cc(C)c(C)cc32)c1	i	i	25.4	i	i	i
CC1CCCCC1NS(=O)(=O)c1ccc(S(=O)(=O)NCc2ccncc2)cc1 (configuration not stated)	i	55.0	i	i	i	i
CCOC(=O)c1cc2c(=O)n3ccccc3nc2n(CCCOC)c1=NC(=O)C(C)(C)C	32.8	i	i	i	12.2	i
CCOC(=O)c1cc2c(=O)n3ccccc3nc2n(CCCOC)c1=NC(=O)c1cccnc1	21.7	i	i	i	i	i
CCc1ccc(C2=NN(c3ccc(S(N)(=O)=O)cc3)C(c3ccc(F)cc3)C2)cc1 (configuration not stated)	17.1	i	i	i	39.5	i
CCCOc1ccc(Cn2c(=O)oc3ccc(C)cc32)cc1OC	29.1	i	i	i	i	i
O=C(Nc1nc(-c2ccccn2)cs1)c1ncc(Cl)c(Cl)c1Cl	i	i	27.0	i	i	i
O=C(NCCN1CCOCC1)c1cc2c(=O)n3ccccc3nc2n1Cc1ccccc1	i	i	i	i	i	i
SMILES	S1P2 ag	S1P2 antag	PTPN22 inh 2	LYP act	GALR2 ag	GALR2 antag
CSc1ccc(/C=C(\C#N)C(=O)Nc2cccc(C)c2)cc1	nt	nt	nt	nt	i	i
Cc1ccc(N2C(=O)CC2(C#N)c2ccc(OCc3ccccc3)cc2)cc1 (configuration not stated)	i	i	i	i	i	i
O=C(Cc1coc2ccc3ccccc3c12)N1CCCC1	25.5	i	i	i	i	i
CCOC(=O)c1cc2c(=O)n3ccccc3nc2n(CC(C)C)c1=NC(=O)c1ccco1	i	i	i	i	i	i
COc1ccc(C(c2c[nH]c3ccccc23)c2c[nH]c3ccccc23)cc1O	88.7	i	i	i	i	i
Cc1ccc(OCCCCn2ccnc2)c(Cl)c1	i	i	i	i	i	i
CN(Cc1ccccc1)Cc1nc2c(c(=O)n(C)c(=O)n2C)n1Cc1ccc(F)cc1	39	i	i	i	i	i
C=CCC(Nc1ccccc1)C12C=CC(O1)C(C(=O)OC)=C2C(=O)OC (configuration not stated)	i	64.7	i	i	i	i
Cc1ccc2[nH]c3c(N4CCN(Cc5ccc6c(c5)OCO6)CC4)ncnc3c2c1	i	69	i	i	i	i
Cc1cccc(-n2c(SCc3cc(=O)n4c(C)cccc4n3)nc3[nH]ncc3c2=O)c1	17	i	i	i	i	i
O=C(NCC1(c2ccccc2)CCCC1)C(=O)N1CCOCC1	75	i	i	i	i	i
CCN1C=C(C(=O)OC)C(c2cccc(C)c2)C(C(=O)OC)=C1	i	i	i	i	14.0	i
COc1ccc(C2CC(C(F)(F)F)n3nc(C(N)=O)c(Cl)c3N2)cc1OC (configuration not stated)	23.6	i	i	i	i	i
COC(=O)C1=CN(C)C=C(C(=O)OC)C1c1ccccc1Cl	22.9	i	i	i	16.0	i
CN(C)c1ccc(/C=N/N=C2/NC(=O)/C(=C/c3ccc([N+](=O)[O-])cc3)S2)cc1	i	i	24.7	i	i	i
CCN(CC(=O)Nc1c(C(=O)OC)[nH]c2ccc(Cl)cc12)c1ccc2c(c1)OCO2	i	i	i	i	i	i
Cc1ccccc1Cn1nc(C)c(NC(=O)c2cc3nc(-c4ccco4)cc(C(F)(F)F)n3n2)c1C	i	i	i	i	i	i
CC(C)Cn1c(N)c(C(=O)COC(=O)CC23CC4CC(CC(C4)C2)C3)c(=O)n(C)c1=O	i	59.4	i	i	i	i
COC(=O)c1ccc(NC(=O)c2sc3nc(-c4ccccc4)cn3c2C)cc1	i	47	i	i	i	i
CCOC(=O)c1cc2c(=O)n3ccccc3nc2n(Cc2ccccc2)c1=N	i	i	i	i	i	i
CCCOc1ccc(CSc2nc3ccccc3[nH]2)cc1	i	48.4	i	i	i	i
CCn1c2ccc(Cl)cc2c2nc3ccccc3nc21	42.7	i	i	i	i	i
CCOC(=O)CC(=O)CSc1nc2cc(C)ccc2cc1C	i	i	i	i	i	i
CCCOc1ccccc1C1C(C(=O)OC)=CN(C(C)C)C=C1C(=O)OC	32.2	i	i	i	29.1	i
CCn1c2ccc(OC)cc2c2nc3ccccc3nc21	34.1	i	i	i	i	i
SMILES	S1P2 ag	S1P2 antag	PTPN22 inh 2	LYP act	GALR2 ag	GALR2 antag
O=C(CSc1nnc(NC(=O)c2ccccc2Cl)s1)Nc1ccc2c(c1)oc1ccccc12	nt	nt	nt	nt	i	i
O=C(CNS(=O)(=O)c1ccc(Cl)cc1)OCC(=O)N1CCCc2ccccc21	nt	nt	nt	nt	i	i
CC(=O)N1[C@H](Cc2ccccc2)C=C[C@]1(C)C(=O)NCc1ccccn1	nt	nt	nt	nt	i	i
CCOC(=O)c1cc2c(=O)n3ccccc3nc2n(C(C)C)c1=NC(=O)c1ccncc1	17.6	i	i	i	i	i
CCOc1ccc2[nH]c3c(N4CCN(c5ccccn5)CC4)ncnc3c2c1	i	i	i	i	i	i
COc1cccc(Nc2nc3ccccc3nc2-n2nc(C)cc2C)c1	38.0	i	i	i	23.3	i
